# Measured values as given in the supplement of paper PMC8728848.
# Many of the other results were omitted from the sample, so the strongest signals are more common in it than they were.
# Key:
# Test in all cases: glycan array binding signal (z-score within array); higher = stronger binding
# Details in all cases: glycan notation: IUPAC condensed, linker removed
# [1] = biological target: GlcNAc(b1-3)Gal(b1-4)GlcNAc(b1-3)Gal(b1-4)GlcNAc(b1-3)Gal(b1-4)GlcNAc(b1-2)Man(a1-3)[GlcNAc(b1-3)Gal(b1-4)GlcNAc(b1-3)Gal(b1-4)GlcNAc(b1-3)Gal(b1-4)GlcNAc(b1-2)Man(a1-6)]Man(b1-4)GlcNAc(b1-4)GlcNAc
# Method in brief: (§1)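 The Consortium for Functional Glycomics database supplied 3228 glycan arrays, of which those lacking an available protein sequence were dropped. The binding signal, a within-array Z-score, was averaged across arrays of the same protein sequence and across linkers. Negative scores can be read as non-binding.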
# [2] = biological target: GlcNAc(b1-3)[GlcNAc(b1-4)][GlcNAc(b1-6)]GlcNAc
# Method in brief: as §1
# Kdn(a2-6)Gal(b1-4)GlcNAc = biological target: Kdn(a2-6)Gal(b1-4)GlcNAc
# Method in brief: as §1
# [3] = biological target: Man(a1-2)Man(a1-3)[Man(a1-2)Man(a1-6)]Man
# Method in brief: as §1
# [4] = biological target: Man(a1-2)Man(a1-3)[Man(a1-2)Man(a1-6)]Man(a1-6)[Man(a1-2)Man(a1-2)Man(a1-3)]Man
# Method in brief: as §1
# Man(a1-3)[Man(a1-6)]Man = biological target: Man(a1-3)[Man(a1-6)]Man
# Method in brief: as §1
# [5] = biological target: Neu5Ac(a2-3)Gal(b1-3)GlcNAc(b1-2)[Neu5Ac(a2-3)Gal(b1-3)GlcNAc(b1-4)]Man(a1-6)[Neu5Ac(a2-3)Gal(b1-3)GlcNAc(b1-2)Man(a1-3)]Man(b1-4)GlcNAc(b1-4)GlcNAc
# Method in brief: as §1
# [6] = biological target: Neu5Ac(a2-3)Gal(b1-3)GlcNAc(b1-3)Gal(b1-3)GlcNAc
# Method in brief: as §1
# [7] = biological target: Neu5Ac(a2-3)Gal(b1-4)GlcNAc(b1-2)Man(a1-3)[GlcNAc(b1-4)][Neu5Ac(a2-3)Gal(b1-4)GlcNAc(b1-2)Man(a1-6)]Man(b1-4)GlcNAc(b1-4)GlcNAc
# Method in brief: as §1
# [8] = biological target: Neu5Ac(a2-3)Gal(b1-4)GlcNAc(b1-2)Man(a1-3)[Neu5Ac(a2-6)Gal(b1-4)GlcNAc(b1-2)Man(a1-6)]Man(b1-4)GlcNAc(b1-4)GlcNAc
# Method in brief: as §1
# [9] = biological target: Neu5Ac(a2-3)Gal(b1-4)GlcNAc(b1-3)Gal(b1-4)GlcNAc(b1-3)[Neu5Ac(a2-3)Gal(b1-4)GlcNAc(b1-3)Gal(b1-4)GlcNAc(b1-6)]GalNAc
# Method in brief: as §1
# [10] = biological target: Neu5Ac(a2-3)Gal(b1-4)[Fuc(a1-3)]GlcNAc(b1-3)GalNAc
# Method in brief: as §1
# [11] = biological target: Neu5Ac(a2-3)Gal6S(b1-4)[Fuc(a1-3)]GlcNAc
# Method in brief: as §1
# [12] = biological target: Neu5Ac(a2-6)Gal(b1-4)GlcNAc
# Method in brief: as §1
# [13] = biological target: Neu5Ac(a2-6)Gal(b1-4)GlcNAc(b1-2)Man(a1-3)[Gal(b1-4)GlcNAc(b1-2)Man(a1-6)]Man(b1-4)GlcNAc(b1-4)GlcNAc
# Method in brief: as §1
# [14] = biological target: Neu5Ac(a2-6)Gal(b1-4)GlcNAc(b1-2)Man(a1-3)[GlcNAc(b1-2)Man(a1-6)]Man(b1-4)GlcNAc(b1-4)GlcNAc
# Method in brief: as §1
# [15] = biological target: Neu5Ac(a2-6)Gal(b1-4)GlcNAc(b1-2)Man(a1-3)[Neu5Ac(a2-3)Gal(b1-4)GlcNAc(b1-2)Man(a1-6)]Man(b1-4)GlcNAc(b1-4)GlcNAc
# Method in brief: as §1
# [16] = biological target: Neu5Ac(a2-6)Gal(b1-4)GlcNAc(b1-6)GalNAc
# Method in brief: as §1
# [17] = biological target: Neu5Ac(a2-8)Neu5Ac(a2-3)Gal(b1-3)GalNAc(b1-4)[Neu5Ac(a2-8)Neu5Ac(a2-3)]Gal(b1-4)Glc
# Method in brief: as §1
# [18] = biological target: Neu5Ac(a2-8)Neu5Ac(a2-8)Neu5Ac(a2-3)[Gal(b1-3)GalNAc(b1-4)]Gal(b1-4)Glc
# Method in brief: as §1
# [19] = biological target: Neu5Ac(b2-6)Gal(b1-4)GlcNAc
# Method in brief: as §1
# [20] = biological target: Neu5Gc(a2-3)Gal(b1-3)[Fuc(a1-4)]GlcNAc
# Method in brief: as §1
binder,measurement,setting,value
Clec39 (Caenorhabditis elegans) (protein) MTSFYDNSSSSSKPVPLKTSRAQKIQILIFDNWKLILYGAISTLILVLAIMFSTLFFALPAANCDENSEPTKYYTTNAEITTTITTTNQKTTSTASSHLTTISSSATQIYSESSSSSTSQSTFTQSPPEISTTTIAPSDFSCQHGFTLVNNKCWKLVTSNQARPDADKICNGYGGATLFSIKSEQDNRAMIHFVKGQDIDFLWSGLLCSAGEPISCIWDIENGSTANYSNFADGFPNIVYGNCVYFITSGDEAGQWGNEQCGQVMNFVCELPATFQGKDGCKNNYEKSCYLRFDLNLTVPQAQNFCLEKCANLVSIHSANEVRFIMTIYDFIGEILIGALAPAQDFIYWLDGTPANYNNLKFFYNSTCVHMTVAPGMQNVGKWFTRFCTETGKFLCKRSIKNSCT,glycan array binding signal (z-score),[1],-0.221
same,glycan array binding signal (z-score),[2],0.102
same,glycan array binding signal (z-score),Kdn(a2-6)Gal(b1-4)GlcNAc,0.204
same,glycan array binding signal (z-score),[3],-0.005
same,glycan array binding signal (z-score),[4],0.088
same,glycan array binding signal (z-score),Man(a1-3)[Man(a1-6)]Man,0.047
same,glycan array binding signal (z-score),[5],0.47
same,glycan array binding signal (z-score),[6],-0.142
same,glycan array binding signal (z-score),[7],1.43
same,glycan array binding signal (z-score),[8],2.22
same,glycan array binding signal (z-score),[9],-0.101
same,glycan array binding signal (z-score),[10],4.34
same,glycan array binding signal (z-score),[11],-1.24
same,glycan array binding signal (z-score),[12],-1.22
same,glycan array binding signal (z-score),[13],0.815
same,glycan array binding signal (z-score),[14],0.613
same,glycan array binding signal (z-score),[15],-0.493
same,glycan array binding signal (z-score),[16],-0.055
same,glycan array binding signal (z-score),[17],1.4
same,glycan array binding signal (z-score),[18],0.076
same,glycan array binding signal (z-score),[19],-0.632
same,glycan array binding signal (z-score),[20],1.01
